Data published in PubChem BioAssay (Tox21).
Calls of active or inactive are those of the source. A call without a number means that no potency is given here. Calls come from the whole dose curve.

biological target: Acetylcholinesterase (Homo sapiens) (UniProt P22303); test: Acetylcholinesterase (AChE) small molecule antagonists: enzyme-based qHTS assay (AID 1347397); conditions: Potency: AChE enzyme activity inhibition; series mostly up to 115 µM; note: nearly all actives have a fitted effect of over 55% in size
Excerpt: National Center for Advancing Translational Sciences [NCATS]
Division of Preclinical Innovation [DPI]
U.S. Environmental Protection Agency [EPA]
National Institutes of Environmental Health Sciences [NIEHS]
National Toxicology Program [NTP]
U.S. Food and Drug Administration [FDA]
Acetylcholinesterase (AChE) is the primary cholinesterase in the body that hydrolyzes a key neurotransmitter, acetylcholine. Inhibition of AChE activity can lead to neurotoxicity. The known inhibitors include organophosphorous pesticides (OP), chemical warfare agents, drugs, and various phytochemicals.
An enzyme-based assay with the recombinant human AChE and Amplite Colormetric acetylcholinesterase assay kit (AAT Bioquest, Sunnyvale, CA) was used to evaluate the chemicals in the Tox21 10K library that inhibit AChE activity. The assay uses 5, 5-dithiobis-(2-nitrobenzoic acid) (DTNB) to quantify the thiocholine produced from the hydrolysis of acetylthiocholine by AChE.
Tox21 Assay Protocol Summary:
For the enzyme-based AChE assay, recombinant human AChE (50 mU/mL) in 4 uL/well was dispensed into black, clear-bottom 1536-well plates using a Multidrop Combi dispenser (Thermo Scientific, MA). Then, 23 nL of compound or DMSO (vehicle control) was transferred into the assay plates by a Pintool Station (Wako Automation, CA). The plates were incubated for 30 min at room temperature, followed by the addition of 4 uL of colorimetric detection cocktail solution (DTNB, acetylthiocholine) into each well using a Flying Reagent Dispenser (Beckman Coulter, CA) and then 10 min incubation at room temperature.
Potency is the fitted concentration of half-maximal effect.

Sequence of Acetylcholinesterase (Homo sapiens) (P22303 whole entry, looked up): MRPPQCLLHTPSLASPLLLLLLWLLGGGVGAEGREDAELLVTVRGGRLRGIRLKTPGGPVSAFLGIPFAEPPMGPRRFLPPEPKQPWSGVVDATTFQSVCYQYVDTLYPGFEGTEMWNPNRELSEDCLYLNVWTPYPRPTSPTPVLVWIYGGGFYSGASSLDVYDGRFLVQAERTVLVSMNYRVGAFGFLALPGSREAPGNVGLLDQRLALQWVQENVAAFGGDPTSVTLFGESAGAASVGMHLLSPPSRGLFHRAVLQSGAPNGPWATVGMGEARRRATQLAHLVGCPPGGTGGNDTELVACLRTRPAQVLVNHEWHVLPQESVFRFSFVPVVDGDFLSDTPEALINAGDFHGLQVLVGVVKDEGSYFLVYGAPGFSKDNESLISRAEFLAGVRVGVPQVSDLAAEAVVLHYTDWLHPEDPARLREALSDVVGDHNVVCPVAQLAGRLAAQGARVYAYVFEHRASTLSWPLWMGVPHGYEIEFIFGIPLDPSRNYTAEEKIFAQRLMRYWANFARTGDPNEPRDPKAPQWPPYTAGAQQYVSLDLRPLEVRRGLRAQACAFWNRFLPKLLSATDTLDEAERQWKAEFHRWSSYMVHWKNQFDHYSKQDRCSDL

SMILES	Potency
Cc1c([N+](=O)[O-])c(C)c([N+](=O)[O-])c(C(C)(C)C)c1[N+](=O)[O-]	inactive
O=C(Nc1ccc(F)cc1F)c1cccnc1Oc1cccc(C(F)(F)F)c1	inactive
COC(=O)/C=C(\C)OP(=O)(OC)OC	3.56 µM (active)
NC(=O)C(Cl)Cl	inactive
CCCCC(CC)COC(=O)c1ccccc1C(=O)OCC(CC)CCCC (stereo not given)	inactive
CNN	inactive
CCN(CC)C(=S)S	inactive
C=C(C)C(=O)[O][Sn]([CH2]CCC)([CH2]CCC)[CH2]CCC	inactive
Cc1nn(-c2cc(NS(C)(=O)=O)c(Cl)cc2Cl)c(=O)n1C(F)F	inactive
CCNS(=O)(=O)C(F)(F)C(F)(F)C(F)(F)C(F)(F)C(F)(F)C(F)(F)C(F)(F)C(F)(F)F	inactive
CNC(C)(C)Cc1ccccc1	inactive
CCN(CC)Cc1nccn1-c1ccc([N+](=O)[O-])cc1C(=O)c1ccccc1Cl	inactive
CC[C@]1(O)CC[C@H]2[C@@H]3CCC4=CCCC[C@@H]4[C@H]3CC[C@@]21C	inactive
O=S1(=O)OCC2C(CO1)C1(Cl)C(Cl)=C(Cl)C2(Cl)C1(Cl)Cl (stereo not given)	inactive
O=S1OCC2C(CO1)C1(Cl)C(Cl)=C(Cl)C2(Cl)C1(Cl)Cl (stereo not given)	inactive
Cc1cc(C2CC2)nc(Nc2ccccc2)n1	inactive
Nc1nc(N)c(N)c(N)n1	inactive
ClC(Cl)C(Cl)(Cl)Cl	inactive
C[C@]12Cc3cn[nH]c3C[C@@H]1CC[C@@H]1[C@@H]2CC[C@@]2(C)[C@H]1CC[C@]2(C)O	inactive
C=CC(=C)C	inactive

SMILES	Potency
CCC[CH2][Sn]([CH2]CCC)([CH2]CCC)[CH2]CCC	inactive
CCCCCCCc1ccc(O)cc1	inactive
CCCCCON=O	inactive
CC(=O)[O][Pb]([c]1ccccc1)([c]1ccccc1)[c]1ccccc1	inactive
ClC1(Cl)C2(Cl)C3(Cl)C4(Cl)C(Cl)(Cl)C5(Cl)C3(Cl)C1(Cl)C5(Cl)C24Cl (stereo not given)	inactive
N#CSCc1ccccc1	inactive
CC(=O)[O][Sn]([c]1ccccc1)([c]1ccccc1)[c]1ccccc1	inactive
CCCCC/C=C\C/C=C\C/C=C\C/C=C\CCCC(=O)NCC(=O)O	inactive
N#Cc1c[nH]cc1-c1cccc2c1OC(F)(F)O2	inactive
FC(F)C(F)(F)OCC(Cn1cncn1)c1ccc(Cl)cc1Cl (stereo not given)	inactive
Cc1ccc2cc3c(ccc4ccccc43)c3c2c1CC3	inactive
CCOP(=O)(OCC)Oc1cc(C)nc(C(C)C)n1	5.67 µM (active)
CCCCc1ccccc1	inactive
N#CCCl	inactive
CO/N=C(\C(=O)OC)c1ccccc1CO/N=C(\C)c1cccc(C(F)(F)F)c1	inactive
C=CC(=O)[O][Sn]([CH2]CCC)([CH2]CCC)[CH2]CCC	inactive
N#Cc1ccc(N(CC(N)=O)CC(F)(F)F)cc1C(F)(F)F	inactive
CCCCN(CCCC)C(=S)[S-].CCCCN(CCCC)C(=S)[S-].[Ni+2]	inactive
CCCCN(CCCC)C(=S)S	inactive
CCN(CC)CCN1C(=O)CN=C(c2ccccc2F)c2cc(Cl)ccc21	inactive
